HTR5A inv ag – HTR5A inverse agonism, opioid heterodimer counter-screen; P47898; HTR5A cell line, luminescence; inhibition, % at 9.3 µM; actives 0.083% (n = 340,000); in the data active means inhibition mostly above about 23%, no sharp cut-off; inactive means mostly below about 18%;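 further: 0% = cells with DMSO and 100% = no-cell wells with DMSO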
NALP1 yeast inh – inhibitors of NALP1 inflammasome in yeast; S. cerevisiae NALP1/ASC/caspase-1 growth, X-gal OD620, 72 h; inhibition, % at 10 µM; actives 0.61% (n = 280,000); AID 2071; in the data active means inhibition mostly above about 24%, no sharp cut-off; inactive means mostly below about 32%
MOR-DOR inv ag – mu-delta opioid heterodimer inverse agonism. cell-based MOR-DOR heterodimer luminescence. actives 0.21% (n = 340,000). AID 504357. inhibition, % at 9.3 µM. P35372+P41143; in the data active means inhibition above about 22%, passing the limit was not always enough;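 further: 0% = cells with DMSO and 100% = wells without cells with DMSO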
Target sequence (P35372 whole entry, looked up): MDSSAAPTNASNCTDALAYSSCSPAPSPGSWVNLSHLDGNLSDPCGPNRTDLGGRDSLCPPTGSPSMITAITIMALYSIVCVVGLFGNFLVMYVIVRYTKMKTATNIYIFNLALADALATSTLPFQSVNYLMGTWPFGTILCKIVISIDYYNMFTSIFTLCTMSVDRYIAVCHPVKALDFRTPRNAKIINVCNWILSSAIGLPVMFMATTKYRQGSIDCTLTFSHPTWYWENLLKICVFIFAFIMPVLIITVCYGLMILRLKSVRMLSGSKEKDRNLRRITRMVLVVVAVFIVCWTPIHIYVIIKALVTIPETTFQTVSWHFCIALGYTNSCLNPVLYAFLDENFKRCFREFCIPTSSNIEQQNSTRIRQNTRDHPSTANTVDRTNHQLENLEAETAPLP
Target sequence (P41143 whole entry, looked up): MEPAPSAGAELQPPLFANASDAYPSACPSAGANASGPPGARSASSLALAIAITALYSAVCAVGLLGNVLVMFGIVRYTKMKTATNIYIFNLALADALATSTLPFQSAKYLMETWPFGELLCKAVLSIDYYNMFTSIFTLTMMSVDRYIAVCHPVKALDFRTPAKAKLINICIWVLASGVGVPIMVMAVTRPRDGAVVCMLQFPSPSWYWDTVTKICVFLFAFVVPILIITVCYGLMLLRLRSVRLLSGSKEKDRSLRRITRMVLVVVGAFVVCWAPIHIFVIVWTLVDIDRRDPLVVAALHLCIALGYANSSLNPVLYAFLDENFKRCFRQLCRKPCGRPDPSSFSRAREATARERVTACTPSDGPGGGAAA
PolyA inh – inhibitors of polyadenylation in S. cerevisiae | activity score, % at 12 µM | AID 1875 | S. cerevisiae SKY197-pL101 polyadenylation reporter, beta-gal luminescence; efflux-impaired pdr1/pdr3 knockout yeast; score 100 = 6 SD above DMSO | actives 0.02% (n = 300,000);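 active means lowest replicate activity score at least 50, where 100 means six control SD above control mean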;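 further: yeast exposed to compound for 9 h at 30 °C; higher score means more reporter readthrough which indicates perturbed polyadenylation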
OPRM1-OPRD1 ag – agonists of human mu-delta opioid receptor heterodimerization. cells, OPRM1-OPRD1 heterodimerization, luminescence. activation, % at 9.3 µM. actives 0.3% (n = 340,000). AID 504326; in the data active means activation above about 18%;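 further: 0% = vehicle-treated cells and 100% = reference agonist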
HTR5A ag – activates human HTR5A in OPRM1-OPRD1 agonist counter-screen; activation, % at 9.3 µM; AID 504692; HTR5A agonist assay, luminescence, cell-based; P47898; actives 0.61% (n = 340,000); in the data active means activation mostly above about 9.5%, no sharp cut-off; inactive means mostly below about 7.6%;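 further: 0% = cells with vehicle only and 100% = reference agonist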
An asterisk follows results filed as active; . = no result given; ! = not confirmed by another sample. Most compounds without a hit are left out; they make up all but 1.6% or so of the library.

SMILES	HTR5A inv ag	NALP1 yeast inh	MOR-DOR inv ag	PolyA inh	OPRM1-OPRD1 ag	HTR5A ag
Cc1cccc(NC(=O)C2(c3ccccc3)CCOCC2)c1	-0.5	9.1	4.4	-5.9	-0.8	0.2
CCOCC(=O)Nc1nc2ccc(OCC)cc2s1	-0.9	6.1	16.0	23.3	-2.6	-1.6
COC(=O)c1[nH]c(=O)c2ccccc2c1OCc1ccccc1	-7.5	-19.1	11.8	2.2	-2.0	1.4
COc1cc(CNCCCN2CCOCC2)cc(Br)c1OCC(=O)N1CCCCC1	19.9	30.0*	4.2	-0.4	-0.8	3.9
c1cnc2c(c1)ccc1cccnc12	-4.3	53.7*!	21.1	-10.5	-4.1	1.5
C=CCOn1c(=O)c(-c2cc3ccccc3o2)[n+]([O-])c2ccccc21	-2.0	28.3*	-1.9	3.7	0.4	6.3
CNC(=S)NCCN1CCOCC1	13.8	28.5	7.4	3.7	-1.4	12.8*
Cc1ccc(S(=O)(=O)CC(CN2CCOCC2)N2CCOCC2)cc1 (stereo unspecified)	-2.5	2.2	4.5	9.4	-0.6	0.9
COc1ccc(OC)c(C(=O)c2ccc(C(=O)N3CCCCC3)cc2)c1	1.5	3.6	13.6	-10.3	-2.7	-0.5
O=C(NCCN1CCOCC1)c1noc2c1CCc1ccccc1-2	-4.7	23.0*	2.8	7.4	-0.5	-0.4
Cc1cc(C)c(NS(=O)(=O)c2ccc(Cl)c(C(=O)O)c2)c(C)c1	-16.0	1.6	-4.0	-2.9	0.8	5.0
Cc1nc(NC2=NCN(Cc3ccccc3)CN2)nc2ccccc12	.	31.9*	.	.	.	.
COc1ccc(C2c3ccc(O)cc3Oc3ncn4nc(-c5ccccn5)nc4c32)cc1 (stereo unspecified)	-17.0	-9.7	-79.9	-8.3	15.7	12.4*
Cc1ccc(CN2CCSc3sccc3C2=O)cc1	-11.8	25.6*	7.9	-7.9	-1.7	4.3
Cc1ccc(C(=O)OCC(=O)NCc2cccc(Cl)c2)cc1S(=O)(=O)N1CCCCC1	-13.6	.	7.0	.	-1.1	4.5
CCOC(=O)C1(Cc2cccc(OC)c2)CCN(Cc2cccn2-c2nccs2)CC1	-14.2	39.3*	-23.9	-13.8	4.9	-1.6
CN(CC(=O)Nc1ccccc1Cl)C(=O)COC(=O)c1ccc(-c2ccc(O)cc2)cc1	5.1	.	-18.0	.	4.4	-1.8
CS(=O)(=O)N(CC(=O)NC1CCCC1)C1CCCCC1	-47.0	6.1	13.8	-21.9	-2.8	2.7
CCOC(=O)c1c(C)[nH]c(C)c1C(=O)COC(=O)Cc1n[nH]c(=O)c2ccccc12	1.2	.	-4.5	.	1.1	-0.5
Cc1cc(-c2ccc(C)c(S(=O)(=O)Nc3cc(C)on3)c2)on1	-0.4	18.5	3.1	6.0	-0.6	0.1
O=C(C1CCCCC1)N1CCC2CC1c1cc(Cl)ccc12 (stereo unspecified)	-13.5	.	5.0	.	-1.1	3.6
CCc1c(C)nc2ncnn2c1N1CCCC(C(=O)NCc2ccc3c(c2)OCO3)C1 (stereo unspecified)	-28.9	-13.9	10.4	6.2	-1.9	0.0
CCCn1c(=O)c(Br)cn(-c2ccccc2C)c1=O	3.7	.	12.0	14.1	-2.3	-1.8
Cc1ccc(NC(=O)COc2ccccc2C(=O)NCc2ccccc2)cc1	-8.1	.	-5.4	.	1.4	1.1
O/C(=C\c1nc2ccccc2nc1/C=C(\O)c1ccccc1)c1ccccc1	4.1	-1.9	71.4*	-58.5	-13.8	-8.7
SMILES	HTR5A inv ag	NALP1 yeast inh	MOR-DOR inv ag	PolyA inh	OPRM1-OPRD1 ag	HTR5A ag
COc1cccc2cc(C(=O)NCc3ccc(Cl)cc3)c(=N)oc12	-10.2	25.3	8.8	-11.5	-1.6	0.2
CCn1cc(CN2CCC(C(=O)Nc3cccc(-c4cccc(F)c4)c3)CC2)cn1	-7.4	20.2	14.1	1.4	-4.3	2.2
COc1cc(NC(=O)Cn2nc(C(F)(F)F)c(Br)c2C)cc([N+](=O)[O-])c1	-40.2	24.6	-54.9	10.6	10.4	11.6*
O=C(Nc1cccc(Cl)c1)N1CCCC1	2.8	8.1	-3.3	14.2	0.6	-2.2
O=C(COc1ccccc1)Nc1cc(NC(=O)COc2ccccc2)cc(C(=O)O)c1	1.2	-3.5	8.4	0.0	-1.7	-0.3
CC1(C)CC(N=c2cc(-c3ccccc3)oc3ccc(Cl)cc23)CC(C)(C)N1	-40.7	-0.1	-57.9	-1.4	11.3	13.5*
C=CCn1c(-c2cccs2)nc2ccccc21	9.5	24.6*	11.9	.	-2.9	-3.0
Cc1nc(NC2=NCN(CCc3ccccc3)CN2)nc2ccccc12	.	36.7*	.	.	.	.
COc1cccc2cc(C(=O)NCc3ccc(Cl)cc3)c(=O)oc12	-11.2	36.9*	-8.7	-7.0	1.2	4.2
Cc1cccc(N(C(=O)CNC(=O)c2ccco2)C(C(=O)NC2CCCCC2)c2cccnc2)c1 (stereo unspecified)	-14.5	23.5	8.6	13.8	-1.2	0.1
CCCCCn1nc(C)c(/C=N/NC(=O)c2ccoc2C)c1C	-20.6	19.3	9.2	-2.8	-1.6	6.4
O=C(N/N=C/c1ccccc1OC(F)F)c1cc(-c2ccncc2)nc2ccccc12	-3.2	10.6	-7.0	-7.7	1.4	12.4*
O=C(Cn1nnc2ccccc21)OCC(=O)c1ccccc1	5.3	-2.9	17.0	-3.8	-2.9	1.3
COc1ccc(/C=N/NC(=O)c2sccc2C)c2ccccc12	-15.5	.	-57.1	0.6	11.4	13.4*
Cc1cc(Cl)c(OCCOCCN2CCC(C)CC2)c(Br)c1	-36.8	51.6*	-24.9	3.9	4.2	13.8
CCc1ccc(NC(=O)C2CCC(CNC(=O)[C@@H]3Cc4ccccc4CN3)CC2)cc1 (stereo partly specified)	-0.2	33.5*	12.4	22.0	-2.5	-2.1
COc1ccc(S(=O)(=O)NCc2ccc(F)cc2)cc1OC	-26.9	11.0	15.4	26.9	-2.9	0.3
O=C(OCc1ccc(Cl)c(Cl)c1)c1ccc[nH]1	2.0	40.1	-15.6	-8.4	2.8	-0.8
Cc1cc2c(c(SCC(=O)NCc3ccccc3Cl)n1)C(=O)OC2	31.9	29.9	5.7	2.0	-1.2	1.0
COc1ccc(C(CNC(=O)c2ccc(S(=O)(=O)Nc3ccccc3OC)cc2)N2CCCC2)cc1 (stereo unspecified)	6.7	.	8.6	.	-2.1	-2.7
COc1ccccc1C(=O)N/C(=C\c1ccccc1)C(=O)NCc1ccco1	0.1	-13.9	4.1	-10.8	-0.6	0.0
COc1ccc(CN2C(=O)C(CC(C)C)Nc3ncnc(N4CCN(c5ccccn5)CC4)c32)cc1 (stereo unspecified)	12.8	.	-13.9	-0.6	2.5	-0.6
CCOc1ccc2oc(C(=O)Nc3ccc(N4CCOCC4)cc3)c(C)c2c1	11.3	22.3	-8.2	-7.4	1.6	13.8*
